Tests used:
[1] = target: T1, Aspartate--tRNA(Asp/Asn) ligase (Mycobacterium tuberculosis (strain ATCC 25618 / H37Rv)) (UniProt P9WFW3); test: Assay for Asp RNA synthetase-1 from Mycobacterium tuberculosis; format: functional; parameters: scale not given: direction of the effect not stated beside the values; conditions: 30 µM; note: in the data most compounds retested in dose-response had high values
T1 sequence (whole entry): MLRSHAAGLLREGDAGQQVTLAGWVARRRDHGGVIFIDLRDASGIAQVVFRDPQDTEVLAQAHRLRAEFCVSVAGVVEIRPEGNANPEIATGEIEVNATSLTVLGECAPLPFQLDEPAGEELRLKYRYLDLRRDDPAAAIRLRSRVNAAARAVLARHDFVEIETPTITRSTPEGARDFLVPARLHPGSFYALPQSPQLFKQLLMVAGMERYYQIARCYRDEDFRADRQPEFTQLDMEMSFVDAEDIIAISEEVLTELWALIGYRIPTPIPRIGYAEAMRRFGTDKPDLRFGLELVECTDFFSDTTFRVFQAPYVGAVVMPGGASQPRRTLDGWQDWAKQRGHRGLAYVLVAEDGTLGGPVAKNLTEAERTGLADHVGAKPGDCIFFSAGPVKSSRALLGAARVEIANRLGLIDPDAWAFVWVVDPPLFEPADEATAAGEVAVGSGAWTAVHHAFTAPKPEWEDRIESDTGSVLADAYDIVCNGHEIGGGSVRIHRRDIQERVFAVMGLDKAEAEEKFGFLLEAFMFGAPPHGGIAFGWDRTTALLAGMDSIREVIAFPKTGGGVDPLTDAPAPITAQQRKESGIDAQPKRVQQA

[2] = target: Shiga toxin 2 (Escherichia coli O157:H7) (UniProt P09385+P09386); test: E. coli 0.157:H7 Shiga Toxin SOP - stx2 screening assay; format: functional; parameters: scale not given: direction of the effect not stated beside the values; conditions: 30 µM

SMILES	Percent Effect [1] [%]	Percent Effect [2] [%]
CC(C)N(C)Cc1cn2c(n1)CN(Cc1ccsc1)CC2	1.89	-40.8
Cc1cccc(S(=O)(=O)NCC(C)N2CCN(C)CC2)c1Cl (stereo unspecified)	1.52	-12.1
CN(Cc1ccc(OC(F)F)cc1)C(=O)CS(=O)(=O)c1ccc(Cl)cc1	0.524	15
Cc1ccc2cnn(CCC(=O)Nc3c(C)nn(C)c3C)c2c1	0.535	-34.7
COC(=O)c1cc(C(=O)N2CCCCCC2)n(-c2ccccc2)n1	-0.856	30.9
CC(C)NC(=O)N1CCC2(COCc3cnc(-c4cccnc4)nc32)C1 (stereo unspecified)	-2.8	2.56
CC1=Nc2c(c(=O)[nH]n2C2CCCC2)C(c2cccc(O)c2)S1 (stereo unspecified)	0.174	10.3
COCCN1C(=O)C[C@H]2[C@H]1CCN2Cc1ccc(OC)cc1	6.6	-4.38
CC(C)NC(=O)CC1COC2(CCN(Cc3cccs3)CC2)C1 (stereo unspecified)	-0.0228	-27.2
CC(CN1CCOCC1)NC(=O)N(C)Cc1ccc(Cl)s1 (stereo unspecified)	1.38	-12.6
CCc1cc(NCCc2ccc(O)cc2)n2nccc2n1	5.69	5.92
COc1ccc(NC(=O)CNc2ccc(Br)cc2F)cc1	1.68	-79.8
COc1ccc2c(c1)CN(Cc1nc3ccsc3c(=O)[nH]1)CC2	-2.11	10.8
CN(C)c1cc(CNC(=O)Nc2ccc(F)cc2)ccn1	3.3	-156
c1cnnc(N2CCCC2CNCc2cnc(N3CCCC3)nc2)c1 (stereo unspecified)	0.626	-6.77
CC(=O)N1CCOC2(CCN(C(=O)c3cnoc3C)CC2)C1	-1.11	4.56
Cc1cccc(N2CC[C@@H]3CN(Cc4csc(C)n4)CCO[C@@H]3C2)n1	-1.08	-42.6
Cc1csc(N2CCCN(C(=O)c3c(C)oc(C)c3C)CC2)n1	-1.31	-3.9
O=C(c1cnoc1)N1CCC[C@]2(C[C@@H](OCc3ccccn3)CO2)C1	-4.58	-20.4
CCCc1nc(C)c(C(=O)NCCN2CCN(CC)CC2)s1	-0.278	-15.4
CC(O)CN1CCN(C(=O)c2ccc(Br)o2)CC1 (stereo unspecified)	-2.21	22.8
CC(NC(=O)COc1nc(C(C)(C)C)no1)c1ccco1 (stereo unspecified)	-2.04	16.4
COCCn1ccc(=O)c(OCC(=O)Nc2cccc(C(C)=O)c2)c1C	-4.27	-43.8
Cc1cnn(CCC(=O)N2CCOC(c3nc(C(C)(C)C)n[nH]3)C2)c1 (stereo unspecified)	-1.81	-26.2
CC(O)CN1CCC(CNCc2cccc(Br)c2)CC1 (stereo unspecified)	-1.97	18.9
Cc1n[nH]c(C)c1C1COCCN1C(=O)Cc1cccc(F)c1 (stereo unspecified)	3.85	-14.1

SMILES	Percent Effect [1] [%]	Percent Effect [2] [%]
Cc1ccsc1CN(CCN(C)C)Cc1ccccn1	-0.167	1.36
COc1ccc(CNC(=O)NCc2c(C)cc(C)[nH]c2=O)cc1	4.97	34.9
Cc1nc(C)n(C2CCCN(C(=O)Cc3n[nH]c4ccccc34)C2)n1 (stereo unspecified)	2.55	-3.54
Cc1cnn(CC2CCCN2C(=O)c2cccc(-n3cnnn3)c2)c1 (stereo unspecified)	-7.68	9.64
CO[C@@H]1CCN(Cc2cnn(C)c2)[C@@H]2CN(Cc3ccco3)C[C@@H]21	-4.07	-22
O=C1CC(c2ccsc2)c2sc(C(=O)O)c(-c3ccccc3)c2N1 (stereo unspecified)	1.95	17.4
Nc1ncc2c(n1)CN(C1CCCC1)C2=O	6.87	-55.7
CC(C)c1n[nH]c(C2CN(C(=O)c3cccc4cn[nH]c34)CCO2)n1 (stereo unspecified)	7.47	9.23
O=C(Cc1noc2ccccc12)N1CCCC1c1noc(C2CC2)n1 (stereo unspecified)	-3.11	8.27
CC(CNC(=O)Nc1cn[nH]c1)N1CCOCC1 (stereo unspecified)	1.82	26.9
N#Cc1cn(C2CC2)c(=O)n(CC(O)c2ccccc2F)c1=O (stereo unspecified)	0.3	14.2
Clc1ccccc1CN1CCc2nc(C3CCCCN3)ncc2C1 (stereo unspecified)	1.4	-35.9
Cc1nonc1C(=O)N1CCCC(c2ncncc2-c2ccncc2)C1 (stereo unspecified)	2.57	10.2
CN(CC1COc2ccccc2O1)C(=O)NCCCn1cncn1 (stereo unspecified)	1.57	21.4
Cc1cc(CN2CCN(CC(O)C(C)(C)C)CC2)no1 (stereo unspecified)	-13.9	0.649
COc1ncc(C2(O)CCN(Cc3c(F)cccc3F)CC2)c(OC)n1	2.49	71.8
Cc1cc(C)c(CNC(=O)NCc2ccc3c(c2)CCC3)c(=O)[nH]1	-4.97	32.4
Cc1ccc(C(=O)N2CCC3(CCN(C(=O)c4cccnc4)C3)CC2)o1	5.85	-10.6
Cn1ncc2c(=O)[nH]c(CN(Cc3ccco3)C3CCCC3)nc21	-7.5	-31.6
CCc1nc(C2CCCN2C(=O)CCc2ccc3c(c2)OCO3)no1 (stereo unspecified)	3.41	6.69
CCOc1cc(/C=C/c2ncc(C(=O)O)s2)ccc1O	0.568	-21.4
Cc1cc(-c2cnn(CCNC(=O)c3cccnc3)c2C2CC2)on1	0.491	-2.62
Cn1ccnc1CN1CCN(CCOc2ccccc2C#N)CC1	-0.506	16.8
CCn1ncc(NC(=O)c2cc(C3CC3)nc3c2c(C)nn3C)c1C	-1.99	-23
CCn1ncc2c1CCCC2NCc1cc(Cl)c(OC)c(OC)c1 (stereo unspecified)	-2.06	1.68
O=C1CCCN1CC1CN(C(=O)CC2CCCC2)Cc2nccn2C1 (stereo unspecified)	4.01	-4.12

SMILES	Percent Effect [1] [%]	Percent Effect [2] [%]
CC(C)COC(C)C(=O)N1CCN(S(C)(=O)=O)CC1 (stereo unspecified)	-6.93	-2.13
O=C(NCC1CCOC1)Nc1ccc(OCC(F)(F)F)nc1 (stereo unspecified)	-1.61	-28.7
O=C(c1cn(-c2ccccc2Cl)nn1)N1CCCSCC1	0.212	5.41
CC(C)OCCC(=O)N(C)CCCc1cc(-c2ccccc2)no1	2.1	38.9
CCN(CC)C(=O)C(c1ccccc1)N1CCn2c(C)nnc2C1 (stereo unspecified)	-4.06	4.2
c1cnc(N2CCOC3(CCN(CC4CCCCC4)CC3)C2)nc1	-0.897	-3.02
CC(C(=O)Nc1ccc(N2CCCC2)nc1)n1cncn1 (stereo unspecified)	0.459	11.3
Cc1cc(C)c(CNC(=O)N2CCCC2C(N)=O)c(=O)[nH]1 (stereo unspecified)	-6.91	-4.4
Cc1cc(CN(C)C(=O)c2ccc(F)cc2Br)no1	0.189	-57
CC(=O)N1CCN(C(=O)c2cnn(-c3ccccc3Cl)c2)CC1	4.65	14.3
COc1cccc(OCC2CCCN(C(C)=O)C2)c1 (stereo unspecified)	3.99	-11
CC(Cn1cccn1)NC(=O)Nc1ccc(F)cc1 (stereo unspecified)	1.84	-31.3
Cn1cnnc1C1CCCN(C(=O)NCCOc2ccccc2)C1 (stereo unspecified)	-4.29	-30.2
CCN1C(=O)C(C)(C)c2cc(NC(=O)c3ccco3)ccc21	10.8	-25.1
O=C(Cn1c(=O)n(Cc2ccco2)c2ncccc21)NC1CCCCC1	-3.2	-5.4
CNc1cncc(C2CCCN2Cc2ccccc2OCC(=O)O)n1 (stereo unspecified)	4.48	3.64
Cc1nc(C)n(CC2CCCN(CC(=O)Nc3nncs3)C2)n1 (stereo unspecified)	-4.19	25.6
O=C(NC1COC2(CCN(Cc3ccccn3)CC2)C1)c1ccccn1 (stereo unspecified)	-7.74	-29.1
CS(=O)(=O)CCN1CCC2(CCCN(C3CCOCC3)C2=O)C1 (stereo unspecified)	1.8	-11.9
COc1cc(NC(=O)c2cc(C)sc2C)c(C(=O)N(C)C)cc1OC	7.46	-44.2
O=C(CN1CCCC(Cn2cncn2)C1)NCCOc1ccccc1 (stereo unspecified)	-2.48	-0.612
Cc1cnn(CC2CCCCN2Cc2noc(C3CC3)n2)c1 (stereo unspecified)	-2.57	26.8
CCN1CCO[C@]2(CCC[C@H]2COCc2csc(C)n2)C1	-0.869	7.16
CC(C(=O)N1CCN(c2ccccc2Cl)CC1)n1cncn1 (stereo unspecified)	-1.38	-19.8
Cc1noc(C(C)C)c1C(=O)NS(=O)(=O)c1ccc(Cl)cc1	-2.79	13.7
O=C(NCCC1=CCCCC1)C1CCN(c2ccc3nncn3n2)CC1	-1.42	-16.7

SMILES	Percent Effect [1] [%]	Percent Effect [2] [%]
c1csc(-c2noc(CCCN3CCCC3Cn3cccn3)n2)c1 (stereo unspecified)	-1.67	15.3
COc1ccc(CNCc2c(C)nn(C)c2N2CCOCC2)cc1	-0.115	14.4
Cc1ccc(C2CSCCN2C(=O)C2=CCCC2)o1 (stereo unspecified)	6.9	5.19
O=C(NCCO)Nc1cccc(Cl)c1SC(F)F	0.334	-19.7
COC(C(=O)N1CCN(c2cccc(Cl)c2)C(=O)C1)c1ccccc1 (stereo unspecified)	0.0112	-0.212
CC1=Nc2c(c(=O)[nH]n2C2CCOCC2)C(c2cccc(Br)c2)S1 (stereo unspecified)	0.0871	15
CCn1c(Cn2cncn2)nnc1C1CCN(Cc2ccncc2)CC1	4.98	0.0626
Cc1nc(N2CCOCC2)nc2c1CN(C(=O)Cc1ccccn1)CC2	-2.71	-57.2
NC(=O)C1CCN(Cn2nc(-c3ccccc3)oc2=O)CC1	9.54	-53.5
CC(=O)N1CCC(c2ccnc(Nc3cncnc3)n2)C1 (stereo unspecified)	-0.956	-11.8
CN(C(=O)CN1CCOC(Cn2cccn2)C1)c1nccs1 (stereo unspecified)	5.6	-22.6
Cc1cc(CN2CCN(C(=O)NC(C)Cn3ccnc3)CC2)no1 (stereo unspecified)	-1.75	21
CC[C@@]1(O)CCN(C(=O)c2ccc(SC)cc2)C[C@H]1O	-1.2	5.8
CC(C)c1nnc2n1CCN(Cc1csc(CC(=O)N(C)C)n1)C2	-7.04	18.3
COc1cccc(CCC(=O)N2CCCCC2Cn2cccn2)c1 (stereo unspecified)	1.44	22.5
COCCC(=O)N1CC2(CCN(Cc3ccoc3)C2)C1	5.6	-19.5
CN(C)CC(=O)N1Cc2nc(C(=O)NCc3ccncc3)oc2C1	4.86	-45
Cc1nc(C2CCCN(C(=O)COCc3ccccc3Cl)C2)no1 (stereo unspecified)	1.96	5.07
COc1ccccc1CC(=O)NS(=O)(=O)c1ccc(C(N)=O)cc1	1.21	7.74
Cc1csc([C@@H]2C[C@@H]3CCN(C(=O)c4ccnnc4)C[C@H]3O2)n1	-2.11	-6.67
CN1CCN(c2cc(CCNC(=O)C3CCC3)nc(C3CC3)n2)CC1	-3.83	-18.7
CCCn1c(C)cc(C(=O)CN2C(=O)c3ccccc3CS2(=O)=O)c1C	0.257	-23.8
CCC(C)(NCC(=O)Nc1ccccc1)c1nc(C)cs1 (stereo unspecified)	1.93	15.8
Cc1nc(CCC(=O)NC2CCC2)cc(C2CCNCC2)n1	1.96	-6.49
COc1ccc(OC)c(CN2CCCCCC2c2cccs2)c1 (stereo unspecified)	-3.22	-16.4

Reference: ChEMBL document CHEMBL3988442, “University of Dundee, Small-Polar-MMV Screening Library” (2021)
